The source of these data is PubChem BioAssay.

Where “and” joins values, the source holds several entries; their conditions need not be identical. Identical values can stand only once. Where a structure was tested more than once in an assay, its records may differ in their call. Calls of active or inactive are those of the source.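 How the source made its calls, unless noted: active means inhibition at or above 50% relative to wild type and mutant plate controls; inactive means inhibition below 50%.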

Assay [1] in a line: inhibitors of mutant huntingtin aggregation, primary screen, imaging, exon1htt(103Q)mCFP cells, high-content imaging (AID 483;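 active means visual image review flags a hit and inhibition of aggregation exceeds 20%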;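 further: compound exposure lasted 3 days before fixation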;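 on nuclei count: percent of the per-plate median nuclei count of sample wells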). The settings on record: exon1htt(103Q)mCFP cell line, aggregate imaging, at 2 µM; inhibition of aggregation: stronger effect = higher value; nuclei count: measured here: cell count, toxicity.
Assay [2] in a line: inhibitors of E-selectin induction by TNFa, primary screen, imaging, HUVEC, immunofluorescence, MLSMR starter and 10KST1 sets (AID 487;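 active means visually confirmed hit in the image check and inhibition above 20%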;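 on inhibition: signal is fraction of cell area covered by stained E-selectin grains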;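 on nuclei count: 100% = median nuclei count of all wells on the same plate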). The settings on record: HUVEC TNFalpha-induced E-selectin immunofluorescence imaging, at 2 µM; inhibition: stronger effect = higher value; nuclei count: measured here: cell number, toxicity.
Assay [3] in a line: DUSP6 inhibitors restoring Erk phosphorylation by chemical complementation, primary imaging in DUSP6-transfected HeLa (AID 609;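 active means compounds giving at least 50% inhibition in the cell-based MKP-3 phosphatase rescue imaging test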;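 on inhibition: phospho-Erk level distribution per well compared with pooled transfected vehicle control wells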). The following applies: HeLa MKP-3 transfected, phospho-Erk imaging KS statistic, at 10 µM, cells stimulated with TPA for 15 min.
Assay [4] concerns the target Dual specificity protein phosphatase 6 (Homo sapiens) (UniProt Q16828). Described as above. The settings on record: HeLa MKP-3 transfected, phospho-Erk imaging KS statistic; at 10 µM; stronger effect = higher value; cells stimulated with TPA for 15 min.
The target in assay [5] is Voltage-gated potassium channel subunit beta-2 (Rattus norvegicus) (UniProt P62483). Nature of the assay: KvBeta enzyme negative modulators, primary screen, biochemical, NADPH fluorescence (AID 622;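 active means fluorescence slope higher than the sample average by over 3 SD, cut at about -0.22 in these data, passing the limit was not always enough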;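 further: slope of raw intensity against log time taken from 70 to 1610 s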). The settings on record: recombinant KvBeta, 4-cyanobenzaldehyde reduction, at 10 µM, stronger effect = higher value.
For assay [6] the target is unchanged. Nature of the assay: KvBeta positive modulators, primary screen, biochemical, NADPH fluorescence (AID 623;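 active means NADPH fluorescence slope more negative than the mean of all samples by about 3 SD, 99.7% confidence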;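 further: fluorescence intensity change per second fitted from 20 to 320 s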). The settings on record: Recombinant KvBeta, NADPH fluorescence decrease slope, 10 min; at 10 µM; stronger effect = lower value.
Assay [7] has as its target Alpha-2C adrenergic receptor (Homo sapiens) (UniProt P18825). Nature of the assay: modulators of alpha2C/GIRK thallium flux, primary screen, cell-based, HEK293 alpha2C/GIRK1/2 (AID 624;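 active means fluorescence slope after compound addition differing from the mean of all screened samples at 99.7% confidence, in either direction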;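 further: slope of fluorescence ratio to pre-addition baseline per second over 15 to 24 s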). The settings on record: thallium flux BTC fluorescence, at 10 µM, actives lie on both sides.
Assay [8] is described as follows: inhibitors of larval lipid processing in zebrafish, primary screen, whole organism, PED6 fluorescence, gall bladder and intestine (AID 686;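 active means a full or partial loss of lipid-probe fluorescence in the fish gall bladder, intestine or both, judged by eye; inactive means no fluorescence loss, or compound toxic to the fish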;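 further: larvae 5 to 7 days old with five fish per well; signal comes from phospholipase A2 cleavage of quenched PED6 carried via bile; overnight exposure to compound and PED6 before scoring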). The following applies: Zebrafish larvae PED6 lipid processing, fluorescence scoring; screened at 20 µM (by protocol).
Assay [9] in a line: inhibitors of Chlamydomonas gravitaxis, primary screen, whole organism, Chlamydomonas reinhardtii, WT vs cilia-less mutant, absorbance, 96-well (AID 463189).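 Further: 0% = wild type cc124 cells in DMSO and 100% = ciliumless bld1 mutant cells.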 The following applies: OD600 absorbance, 2 days, at 10 µM, stronger effect = higher value.
Assay [10] is described as follows: inhibitors of Sendai virus-induced IRF3 signaling, primary screen, TLR/RLR signaling modifier project, cell-based, Sendai virus stimulus, luciferase, 10K MLSCN set (AID 602276;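 active means inhibition at or above 50% at 10 µM; inactive means inhibition below 50%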;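 further: firefly luciferase from ISG56 promoter only with Renilla not read in this screen; 0% = Sendai virus plus DMSO and 100% = medium plus DMSO without virus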). The following applies: HEK293 RL24 IRF3 luciferase reporter, at 10 µM, stronger effect = higher value. In general terms: A reporter such as luciferase makes a cellular process visible.
Assay [11] is described as follows: inhibitors of poly I:C-induced TLR3 signaling, primary screen, cell-based, poly I:C stimulus, luciferase, 10K MLSCN set (AID 602277;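 active means inhibition of the reporter signal at or above 50%; inactive means inhibition below 50%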). The settings on record: HEK293-TLR3 RL24 IRF3 luciferase reporter, at 10 µM, stronger effect = higher value.
The mark [12] stands for this setting: measured here: cell density z-score.
Setting [13] is: measured here: nuclear c-Myc green intensity z-score.
[14] abbreviates: measured here: nuclear pErk red intensity z-score, stronger effect = higher value.

Dual specificity protein phosphatase 6 (Homo sapiens), sequence (Q16828 whole entry, looked up): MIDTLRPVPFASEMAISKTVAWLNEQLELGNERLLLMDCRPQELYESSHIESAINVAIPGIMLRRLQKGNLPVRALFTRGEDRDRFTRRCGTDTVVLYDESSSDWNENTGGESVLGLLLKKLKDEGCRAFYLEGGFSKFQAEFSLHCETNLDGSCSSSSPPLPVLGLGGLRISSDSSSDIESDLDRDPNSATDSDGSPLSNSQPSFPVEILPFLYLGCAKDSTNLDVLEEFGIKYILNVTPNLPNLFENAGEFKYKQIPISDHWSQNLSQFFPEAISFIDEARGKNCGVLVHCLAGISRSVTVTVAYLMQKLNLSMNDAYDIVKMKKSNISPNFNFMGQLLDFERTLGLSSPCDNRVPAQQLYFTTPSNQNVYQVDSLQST
Voltage-gated potassium channel subunit beta-2 (Rattus norvegicus), sequence (P62483 whole entry, looked up): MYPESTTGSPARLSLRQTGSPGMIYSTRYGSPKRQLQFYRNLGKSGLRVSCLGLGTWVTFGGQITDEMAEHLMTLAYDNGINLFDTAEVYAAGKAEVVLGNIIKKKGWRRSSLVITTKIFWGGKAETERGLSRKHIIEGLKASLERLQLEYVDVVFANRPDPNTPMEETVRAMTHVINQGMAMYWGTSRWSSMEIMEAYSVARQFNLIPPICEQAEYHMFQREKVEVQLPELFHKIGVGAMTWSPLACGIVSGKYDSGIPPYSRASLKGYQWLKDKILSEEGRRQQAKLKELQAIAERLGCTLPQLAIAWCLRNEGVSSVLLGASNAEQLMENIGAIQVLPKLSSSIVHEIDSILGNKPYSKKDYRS
Alpha-2C adrenergic receptor (Homo sapiens), sequence (P18825 whole entry, looked up): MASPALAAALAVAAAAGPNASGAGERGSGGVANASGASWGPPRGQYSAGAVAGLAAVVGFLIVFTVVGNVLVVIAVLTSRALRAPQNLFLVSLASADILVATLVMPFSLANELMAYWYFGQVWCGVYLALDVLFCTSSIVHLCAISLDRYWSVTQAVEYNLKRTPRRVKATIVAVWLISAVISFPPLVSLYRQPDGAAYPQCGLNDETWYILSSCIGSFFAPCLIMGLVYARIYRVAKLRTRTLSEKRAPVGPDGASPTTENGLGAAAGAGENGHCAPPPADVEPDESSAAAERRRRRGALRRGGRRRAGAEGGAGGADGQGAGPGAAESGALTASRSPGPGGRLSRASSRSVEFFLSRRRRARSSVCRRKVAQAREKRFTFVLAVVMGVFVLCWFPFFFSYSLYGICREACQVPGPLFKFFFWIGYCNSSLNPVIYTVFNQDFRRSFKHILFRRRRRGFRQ

Regarding `Cc1cn([C@H]2C=C[C@@H](CO)O2)c(=O)[nH]c1=O`, the inhibition of aggregation in assay [1] was -10.6% (inactive). Besides, the nuclei count in [1] is 106%; in assay [2] it was 123%. The inhibition (usually the change of the read-out against control, counted positive when it falls) in [2] was -114% (inactive); in assay [4] it was 7.39% (inactive); in [9] it was -4.19% (inactive) and -13.6% (inactive); in assay [10], 16.3% (inactive); in assay [11], 37.9% (inactive). For the same molecule, the z-score was -0.857 in assay [3] (setting [12]), 1.21 in assay [3] (setting [13]) and -0.244 in [3] (setting [14]). The fluorescence slope in assay [5] was -0.461 (inactive). Moreover, the NADPH fluorescence slope in assay [6] was 2.9e-05 (inactive). In addition, the slope in assay [7] is 0.00508 (inactive). Also, the outcome in assay [8] was inactive.

As for `CN(C)CCOC(C)(c1ccccc1)c1ccccn1` (stereo not given), in [1], the inhibition of aggregation is 21.5% (inactive). Also, the nuclei count in [1] amounted to 111%; in [2], 132%. For the same molecule, the inhibition in assay [2] is -17.5% (inactive); in assay [4], 33% (inactive); in assay [9], -2.11% (inactive) and -8.4% (inactive); in [10] it was 2.29% (inactive); in assay [11] it was 19.2% (inactive). For the same molecule, the values for the z-score in [3] (setting [12]), in assay [3] (setting [13]) and in assay [3] (setting [14]) were -0.381, 0.211 and -0.829, respectively. In addition, the fluorescence slope in [5] was -0.52 (inactive). The NADPH fluorescence slope in assay [6] was 2.3e-06 (inactive). In addition, the slope in assay [7] was 0.00491 (inactive). In assay [8], the molecule was classed as inactive.

Turning to `C[N+](C)(C)CCCCCCCCCC[N+](C)(C)C`, the inhibition of aggregation in [1] is -3.9% (inactive). Besides, the values for the nuclei count in assay [1] and in assay [2] were 89.1% and 126%, respectively. Besides, the inhibition was -38.7% (inactive) in assay [2]; 7.39% (inactive) in [4]; 0.674% (inactive) and 0.681% (inactive) in assay [9]; -7.67% (inactive) in assay [10]; 7.68% (inactive) in assay [11]. The z-score was -0.332 in [3] (setting [12]), -0.124 in assay [3] (setting [13]) and -0.205 in assay [3] (setting [14]). The fluorescence slope in assay [5] is -0.47 (inactive). In addition, the NADPH fluorescence slope in assay [6] was -5.9e-05 (inactive). In assay [7], the slope is 0.00465 (inactive). Further, the molecule was classed as inactive in assay [8].

Consider `O=c1c(O)c(-c2ccc(O)cc2O)oc2cc(O)cc(O)c12`, for which the inhibition of aggregation in assay [1] is 2.1% (inactive). Also, the nuclei count in [1] amounted to 102%; in [2] it was 114%. The inhibition is 3% (inactive) in [2]; -0.493% (inactive) in [4]; 8.46% (inactive) and 17% (inactive) in assay [9]; 11.8% (inactive) in [10]; 29.6% (inactive) in assay [11]. Besides, the z-score was -0.466 in assay [3] (setting [12]), 0.679 in assay [3] (setting [13]) and 0.0465 in [3] (setting [14]). The fluorescence slope in [5] was -0.439 (inactive). Moreover, the NADPH fluorescence slope in [6] was -0.000116 (inactive). Moreover, in [7], the slope was 0.00575 (inactive). Also, the call in [8] was inactive.

With `CC(COc1ccccc1)N(CCCl)Cc1ccccc1` (stereo not given), in assay [1], the inhibition of aggregation was 3.6% (inactive). For the same molecule, the nuclei count in [1] stood at 91.3%; in [2], 106%. The inhibition was -41.5% (inactive) in assay [2]; 3.59% (inactive) in assay [4]; -4.83% (inactive) and 76.9% (active) in [9]; 4.33% (inactive) in [10]; 22.7% (inactive) in assay [11]. Besides, the results for the z-score in [3] (setting [12]), in assay [3] (setting [13]) and in assay [3] (setting [14]) were 0.673, 0.156 and -1.5, respectively. Further, the fluorescence slope in assay [5] is -0.458 (inactive). Also, in [6], the NADPH fluorescence slope is -8e-05 (inactive). Also, the slope in [7] was 0.00427 (inactive). Also, the call in [8] was inactive.

For the molecule `CCn1cc(C(=O)O)c(=O)c2cnc(N3CCNCC3)nc21`, the inhibition of aggregation in assay [1] is 1.6% (inactive). The nuclei count in [1] was determined as 108%; in assay [2], 127%. For the same molecule, the inhibition in assay [2] is -26.1% (inactive); in assay [4], 14.6% (inactive); in [9] it was -9.24% (inactive); in assay [10] it was 4.06% (inactive); in assay [11], 33.1% (inactive). The z-score in assay [3] (setting [12]) turned out to be 0.597; in assay [3] (setting [13]) it was 0.614; in [3] (setting [14]) it was 0.576. In addition, the fluorescence slope in assay [5] is -0.512 (inactive). The NADPH fluorescence slope in [6] is -1.1e-05 (inactive). Further, the slope in assay [7] is 0.00483 (inactive). Moreover, the result in [8] was inactive.

Regarding `CCN1CCN(C(=O)N[C@@H](C(=O)N[C@@H]2C(=O)N3[C@@H]2SC(C)(C)[C@@H]3C(=O)O)c2ccccc2)C(=O)C1=O`, the inhibition of aggregation in assay [1] is 2.8% (inactive). Further, the nuclei count in [1] came to 97.2%; in [2] it was 101%. In addition, the inhibition was -1.2% (inactive) in [2]; 5.42% (inactive) in assay [4]; -8.35% (inactive) in assay [9]; 6.7% (inactive) in assay [10]; 14.4% (inactive) in [11]. Besides, the z-score in assay [3] (setting [12]) was -0.734; in assay [3] (setting [13]) it was -0.264; in assay [3] (setting [14]), -1.18. Besides, the fluorescence slope in assay [5] was -0.465 (inactive). Also, in assay [6], the NADPH fluorescence slope is -4.7e-05 (inactive). Also, the slope in assay [7] was 0.0054 (inactive). Further, the result in [8] was inactive.

As to `O=C(c1ccc(F)cc1)C1CCN(CCn2c(=O)[nH]c3ccccc3c2=O)CC1`, the inhibition of aggregation in assay [1] is -3.2% (inactive). Besides, the nuclei count turned out to be 96.4% in assay [1] and 112% in [2]. The inhibition is -46.9% (inactive) in [2]; 14.6% (inactive) in [4]; 4.84% (inactive) and -9.28% (inactive) in [9]; 0.811% (inactive) in assay [10]; 31.8% (inactive) in assay [11]. Moreover, the z-score in assay [3] (setting [12]) came out at 0.976; in assay [3] (setting [13]) it was 0.365; in assay [3] (setting [14]) it was 0.163. Further, the fluorescence slope in assay [5] is -0.453 (inactive). Besides, the NADPH fluorescence slope in assay [6] was -6.9e-05 (inactive). In assay [7], the slope was 0.00505 (inactive). Also, in [8], the outcome was inactive.

In the case of `C[C@]12C=CC(=O)C=C1CC[C@H]1[C@@H]3C[C@@H](O)[C@](O)(C(=O)CO)[C@@]3(C)C[C@H](O)[C@@]12F`, the inhibition of aggregation in assay [1] was 23.7% (inactive). Moreover, the nuclei count in assay [1] is 50.2%; in [2], 117%. In addition, the inhibition in assay [2] is -61.6% (inactive); in assay [4] it was 15.3% (inactive); in [9] it was 6.05% (inactive) and 21.3% (inactive); in [10], 13.3% (inactive); in assay [11], 37.9% (inactive). Moreover, the z-score was -0.539 in assay [3] (setting [12]), 1.04 in assay [3] (setting [13]) and -0.0271 in assay [3] (setting [14]). For the same molecule, the fluorescence slope in assay [5] is -0.508 (inactive). Besides, the NADPH fluorescence slope in assay [6] is -6.2e-05 (inactive). Further, the slope in [7] was 0.0055 (inactive). In addition, the call in assay [8] was inactive.

Consider `NS(=O)(=O)c1cc2c(cc1C(F)(F)F)NCNS2(=O)=O`, for which, in assay [1], the inhibition of aggregation is 0% (inactive). In addition, the nuclei count in [1] was 106%; in assay [2], 114%. Besides, the inhibition was -96.4% (inactive) in [2]; 3.45% (inactive) in [4]; -11.3% (inactive) in [9]; 5.25% (inactive) in assay [10]; 24.3% (inactive) in [11]. Moreover, the z-score in assay [3] (setting [12]) is -1.02; in assay [3] (setting [13]), 0.57; in [3] (setting [14]), -0.708. For the same molecule, in assay [5], the fluorescence slope was -0.444 (inactive). Moreover, the NADPH fluorescence slope in assay [6] is -4.4e-05 (inactive). Moreover, the slope in assay [7] is 0.00463 (inactive). Moreover, the call in [8] was inactive.
